# Bioassay records: PubChem, NMMLSC
# RGS4-Gao reg: human RGS4-Galphao interaction regulation. P09471. Multiplexed bead flow cytometry, RGS4-Galphao binding; actives lie on both sides. binding response (% of control), % at 10 µM. actives 0.33% (n = 220,000). AID 1415; in the data active = binding response below about 49% or above about 150%; inactive = in between;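 note: fluorescent Galphao activated with aluminum fluoride binding bead-coupled RGS4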
# Target sequence (P09471 whole entry, looked up): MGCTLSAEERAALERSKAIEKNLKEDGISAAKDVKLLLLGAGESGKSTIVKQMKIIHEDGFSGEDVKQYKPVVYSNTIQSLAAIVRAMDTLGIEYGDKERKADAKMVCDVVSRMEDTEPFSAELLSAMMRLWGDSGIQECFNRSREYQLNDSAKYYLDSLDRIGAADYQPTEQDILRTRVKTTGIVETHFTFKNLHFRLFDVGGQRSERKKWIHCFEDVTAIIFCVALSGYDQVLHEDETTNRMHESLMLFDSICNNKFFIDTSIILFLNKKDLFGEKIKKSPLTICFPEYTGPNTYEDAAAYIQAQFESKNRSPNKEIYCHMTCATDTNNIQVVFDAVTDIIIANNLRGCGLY
# Avidin fluor: avidin bead compound fluorescence profile | Avidin beads, compound fluorescence 488/530 nm, flow cytometry; hits give high values | fluorescence (KMESF) at 10 µM | actives 0.38% (n = 220,000); in the data active = fluorescence above about 47
# RGS8-Gao reg: human RGS8-Galphao interaction regulation; multiplexed bead flow cytometry, RGS8-Galphao binding; actives lie on both sides; response (percent of control binding), % at 10 µM; actives 0.34% (n = 220,000); AID 1423; in the data active = response below about 60% or above about 140%; inactive = in between;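 note: Galphao activated as the GDP aluminium fluoride complex binding bead-coupled RGS8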
# RGS16-Gao HTS: RGS16-Galphao interaction regulator (human); O15492+P09471; bead-based flow cytometry RGS16-Galphao binding, fluorescence; actives lie on both sides; binding response (% of control), % at 10 µM; actives 0.38% (n = 220,000);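 note: Galphao activated by GDP with aluminum fluoride before binding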
# GSH bead fluor: GSH bead compound fluorescence profile; actives 0.25% (n = 190,000); GSH beads flow cytometry, compound fluorescence 488/530 nm; hits give high values; fluorescence (KMESF) at 10 µM; AID 1776; in the data active = fluorescence above about 89;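 note: glutathione beads carrying GST-tagged Bcl family fusion proteins plus one bare bead set; values are compound well signal with DMSO vehicle wells as background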
# RGS7-Gao reg: human RGS7-Galphao interaction regulation. actives 0.35% (n = 220,000). AID 1439. Multiplexed bead flow cytometry, RGS7-Galphao binding; actives lie on both sides. binding response (% of control), % at 10 µM. P09471; in the data active = binding response below about 49% or above about 150%; inconclusive = no clear call, values can overlap the other calls; inactive = in between;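 note: fluorescent Galphao held in activated GDP-AlF4 state binding bead-coupled RGS7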
# RGS-Gao: modulates binding between human RGS4 and Galphao | actives 99% (n = 1,600) | shares compounds with RGS16-Gao HTS | AID 1504 | RGS4–Galpha-o binding response, % at 10 µM | multiplexed bead flow cytometry, RGS–Galpha-o binding;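 note: fluorescently labeled Galpha-o bound to GDP with aluminium fluoride binding biotinylated RGS beads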
# Biotin-avidin: interferes with biotinylated probe binding to avidin beads. shares compounds with RGS16-Gao HTS. streptavidin beads, fluorescein-biotin binding, flow cytometry. inhibition, % at 10 µM. 1,700 tested, under 10 active;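 active = inhibition above 50%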;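 note: median green fluorescence of gated singlet beads compared with DMSO control wells; 0% = DMSO wells and 100% = complete loss of bead fluorescence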
# RGS8-Gao confirm: RGS8-Galphao interaction regulation, single point confirmation; shares compounds with RGS16-Gao HTS; bead-based flow cytometry RGS8-Galphao binding, fluorescence; actives lie on both sides; binding response (% of control), % at 10 µM; actives 3% (n = 1,700); in the data active = binding response below about 72% or above about 130%; inactive = in between;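 note: Galphao activated as GDP AlF4 complex before binding bead RGS8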
# RGS7-Gao single: RGS7-Galphao interaction regulation, single point confirmation; shares compounds with RGS16-Gao HTS; AID 1837; bead-based flow cytometry RGS7-Galphao binding; actives lie on both sides; response (percent of control binding), % at 10 µM; actives 7.8% (n = 1,700); in the data active = response below about 75% or above about 130%; inactive = in between;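 note: fluorescent Galphao activated with GDP and aluminum fluoride binding bead-coupled RGS7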
# RGS16-Gao conf: RGS16-Galphao interaction regulation, single point confirmation | shares compounds with RGS16-Gao HTS | bead-based flow cytometry, RGS16-Galphao binding; actives lie on both sides | response (% of control binding), % at 10 µM | actives 4% (n = 1,700); in the data active = response below about 74% or above about 130%; inactive = in between;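 note: Galphao activated as the GDP aluminium fluoride complex binding bead-coupled RGS16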
# RGS4-Gao confirm: confirmation of regulators of human RGS4-Galphao interaction; AID 1840; binding response (% of control), % at 10 µM; shares compounds with RGS16-Gao HTS; RGS4-Galphao binding, multiplexed bead flow cytometry; actives lie on both sides; actives 4% (n = 1,700); in the data active = binding response below about 74% or above about 130%; inactive = in between
# RGS19-Gao single: confirmation of regulators of human RGS19-Galphao interaction | shares compounds with RGS16-Gao HTS | actives 5% (n = 1,700) | response (percent of control binding), % at 10 µM | bead-based flow cytometry RGS19-Galphao binding; actives lie on both sides; in the data active = response below about 50% or above about 160%; inactive = in between;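 note: 100% = no compound control and 0% = blank background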
# An asterisk follows results filed as active; ? = inconclusive; . = no result shown; [ ] = remark or other dose. This is a sample that favours compounds with a hit; in the whole collection about 1.2% have one here. Unless noted, the rule behind the calls is not given here.
SMILES,RGS4-Gao reg,Avidin fluor,RGS8-Gao reg,RGS16-Gao HTS,GSH bead fluor,RGS7-Gao reg,RGS-Gao,Biotin-avidin,RGS8-Gao confirm,RGS7-Gao single,RGS16-Gao conf,RGS4-Gao confirm,RGS19-Gao single
Cc1nnc(NC(=O)CSc2nnc(Cc3ccccc3)n2Cc2ccccc2)s1,107.0,.,108.9,.,41,98.3,.,0.8,98.6,45.3*,78.6,59.3*,46.5*
CCOC(=O)c1ccc[n+](CC(=O)Nc2cc(C(F)(F)F)ccc2Cl)c1,101.2,9,101.4,99.6,17,?,.,.,.,.,.,.,.
Cc1nn(C)c(C(=O)N/N=C/c2ccc(Br)cc2)c1Cl,46.2*,6,58.0*,40.9,10,40.1*,.,1.6,99.7,103.5,100.8,100.6,100.0
CCCc1nc2c(o1)CC(CC(C)SCC)CC2=O (configuration not stated),-7.5*,-4,7.4*,-7.1*,44,-1.3*,.,1.4,98.8,99.4,97.1,97.3,106.5
Clc1ccccc1Cn1nnc2c(NCCN3CCOCC3)ncnc21,114.2,16,141.1*[activator],233.8,26,117.0,114.2*,0.7,102.8,104.7,101.5,103.3,91.4
COc1ccc(NC(=O)Nc2ncccc2C)cc1,104.3,24,105.8,107.8,12,103.3,.,.,.,.,.,.,.
CCOC(=O)C1(CCCc2ccccc2)CCN(C(=O)C2=C(C)OCCO2)CC1,97.6,3,103.0,96.5,9,98.5,.,.,.,.,.,.,.
Cc1ccc2[nH]cc(CCNC(=O)Nc3ccccc3)c2c1,.,.,.,.,46,.,.,0.3,104.3,107.1,105.2,102.3,96.9
CC(C)CCN1CCN(CC#Cc2ccccc2)CC1CCO (configuration not stated),104.2,12,102.0,105.0,15,104.5,.,.,.,.,.,.,.
O=C(Nc1cccc2ncccc12)c1ccc(Br)c([N+](=O)[O-])c1,120.3,13,150.5*[activator],246.1,10,121.4,120.3*,0.9,104.2,100.6,101.3,103.7,101.5
Cc1ccc(C(C(=O)NC2CCCCC2)N(CC2CCCO2)C(=O)CNC(=O)c2ccco2)cc1 (configuration not stated),84.5,10,100.1,115.6,13,94.1,.,.,.,.,.,.,.
Cc1[nH]c2ccccc2c1C(c1ccncc1)N1CCN(c2ccccc2F)CC1 (configuration not stated),119.3,92*,92.9,101.3,10,159.6*[activator],119.3*,1.0,100.6,101.3,101.0,100.9,100.1
O=C(CSc1ncnc2c1oc1ccccc12)Nc1nccs1,146.4,9,132.4,153.7,16,155.4*[activator],146.4*,-0.8,111.8,106.8,106.5,101.6,93.8
NC(=O)C1CCN(CC(=O)NC(=O)NC2CCCC2)CC1,98.3,10,99.9,103.6,27,104.3,.,.,.,.,.,.,.
OC(c1ccccc1)(c1ccccc1)C1CCN(C(=S)NCCc2ccccc2)CC1,101.4,6,103.3,102.0,19,107.1,.,.,.,.,.,.,.
CCOc1ccc(OCC)c(NC(=O)C2CCN(c3ncccn3)CC2)c1,99.9,15,100.3,104.2,33,100.7,.,.,.,.,.,.,.
